DT40 TDP1 CPT = growth inhibition of DT40 Tdp1-/-;hTDP1 cells with camptothecin (screen for TDP1 inhibitors) | AID 686979 | 420,000 tested, 12% active | chicken DT40 Tdp1-/-;hTDP1 cells + 20 nM CPT, ATP luminescence, 48 h | Potency, µM (top dose mostly 46.2 µM), usual class: inhibitors; also: nearly all actives have a fitted effect of over 55% in size
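Chicken DT40 Tdp1-/- cells complemented with human TDP1, 400 cells/well, exposed to compounds plus 20 nM camptothecin for at least 48 h at 37 C; viability read as ATP content by CellTiter-Glo luminescence.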
VDR inhibitor = inhibitors of human vitamin D receptor | P11473 | VDR-SRC2-3 peptide fluorescence polarization, 2 h | Potency, µM, usual class: inhibitors | 400,000 tested, 0.93% active | AID 504847
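After 23 nl compound addition and a short centrifugation, plates sat for 2 hours at ambient temperature; polarization of fluorescence then indicated loss of VDR binding to peptide SRC2-3.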
KAT2A inh = blocks human GCN5L2 histone acetyltransferase; GCN5L2 HAT assay, ThioGlo1 CoA-SH fluorescence; Potency, µM (titrated, usually from 58.9 µM), hits mostly inhibitors; 390,000 tested, 0.21% active; Q92830; AID 504327
Target sequence (Q92830 whole entry, looked up): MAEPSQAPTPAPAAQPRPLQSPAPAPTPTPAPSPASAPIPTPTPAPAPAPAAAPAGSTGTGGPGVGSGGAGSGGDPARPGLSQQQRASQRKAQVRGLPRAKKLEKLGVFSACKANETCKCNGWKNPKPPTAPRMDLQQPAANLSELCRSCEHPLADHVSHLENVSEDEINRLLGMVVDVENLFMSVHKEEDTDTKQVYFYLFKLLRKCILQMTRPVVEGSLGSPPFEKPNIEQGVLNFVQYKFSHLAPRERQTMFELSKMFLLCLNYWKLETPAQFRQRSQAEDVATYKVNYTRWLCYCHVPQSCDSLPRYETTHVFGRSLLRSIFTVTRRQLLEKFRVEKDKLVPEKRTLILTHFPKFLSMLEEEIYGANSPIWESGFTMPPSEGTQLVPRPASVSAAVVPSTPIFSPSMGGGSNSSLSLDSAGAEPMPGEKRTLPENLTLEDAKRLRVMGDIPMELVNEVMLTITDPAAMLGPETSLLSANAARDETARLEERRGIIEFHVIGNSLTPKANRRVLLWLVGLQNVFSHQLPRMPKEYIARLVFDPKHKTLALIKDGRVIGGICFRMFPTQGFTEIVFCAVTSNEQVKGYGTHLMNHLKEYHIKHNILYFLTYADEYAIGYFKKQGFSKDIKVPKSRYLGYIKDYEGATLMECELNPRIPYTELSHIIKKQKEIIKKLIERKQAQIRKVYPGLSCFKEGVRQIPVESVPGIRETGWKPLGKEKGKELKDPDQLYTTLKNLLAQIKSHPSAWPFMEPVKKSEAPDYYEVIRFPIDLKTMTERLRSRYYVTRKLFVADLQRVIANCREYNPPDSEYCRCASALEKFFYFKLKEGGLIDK
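Titration-based screen in which CoA formation is detected via maleimide probe ThioGlo1 (50uM) turning fluorescent on thiol reaction; substrates H3(1-25) 75uM and acetyl-CoA 70uM, GCN5L2 20nM, 20 min incubation at room temperature.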
TDP1 inh = inhibitors of human tyrosyl-DNA phosphodiesterase TDP1 | Q9NUW8 | recombinant TDP1, AlphaScreen DNA substrate cleavage | Potency, µM (titrated, usually from 130 µM), usual class: inhibitors | 350,000 tested, 0.28% active | AID 485290; also: nearly all actives have a fitted effect of over 40% in size
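Compounds were preincubated with Tdp1 (1 nM final) for 15 min at room temperature before substrate (15 nM final) started a 5 min reaction; beads (10 ug/ml final) were then added for 10 min before AlphaScreen detection.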
DT40 TDP1 no CPT = qHTS for Inhibitors of human tyrosyl-DNA phosphodiesterase 1 (TDP1): qHTS in cells in absence of CPT. DT40 Tdp1-/- hTDP1 cells, no CPT, ATP luminescence, 48 h. Potency, µM (top dose mostly 46.2 µM), actives largely listed as inhibitors. 420,000 tested, 15% active. AID 686978, 2013; also: nearly all actives have a fitted effect of over 55% in size
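Seeded 400 DT40-hTDP1 cells/well (vehicle DMSO, no 20 nM CPT); pinned compounds; ≥48 hr at 37 °C; CellTiter-Glo luminescence as viability measure.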
PLK1 PBD block = inhibitors of human PLK1 polo-box domain binding. P53350. Plk1 PBD binding of FITC phosphopeptide, fluorescence polarization. Potency, µM, most hits filed as inhibitors. 360,000 tested, 2.8% active. AID 720504; also: series mostly up to about 57 µM; nearly all actives have a fitted effect of over 65% in size
Large screens that a line does not name were inactive. The list is not random: actives were taken first. Their share in the collection is about 18%. Calls follow the shape of the dose curve; as a rule, active = well fitted curve in the direction sought with a large enough effect; inconclusive = small, poorly fitted or top-dose-only effect, or another doubt; inactive = no such curve, though single readings can be large; an effect the other way counts as inactive or inconclusive.

CCC(=O)/C=C1/Sc2ccc(OC)cc2N1CCO	DT40 TDP1 CPT inconclusive, VDR inhibitor inconclusive, DT40 TDP1 no CPT inconclusive, PLK1 PBD block 13.4µM
COc1ccc(N2CCN(C(=O)c3ccc(CNS(=O)(=O)c4ccc(C)cc4)cc3)CC2)cc1	DT40 TDP1 CPT inconclusive, DT40 TDP1 no CPT 12µM
CCc1ccc(NC(=O)CSC2=Nc3ccccc3C3=NC(CCC(=O)NCc4cccs4)C(=O)N23)cc1 (stereo not given)	DT40 TDP1 CPT inconclusive, DT40 TDP1 no CPT inconclusive (no result: PLK1 PBD block)
COc1ccc(-c2cc(-c3ccccc3)nc(SCC(=O)Nc3ccccc3C)c2C#N)cc1	VDR inhibitor inconclusive (no result: PLK1 PBD block)
Cc1cc(O)c2c(c1)CC1C3CCC4CC(=O)CCC4(C)C3CC(=O)C21C (stereo not given)	DT40 TDP1 CPT 18µM, DT40 TDP1 no CPT 12µM (no result: KAT2A inh, TDP1 inh)
O=C(NCc1ccccn1)c1ccc(N2CCCC2)c([N+](=O)[O-])c1	none
COc1ccc(Cn2ccnc2SCC(=O)Nc2ccccc2OC)cc1	DT40 TDP1 CPT inconclusive, DT40 TDP1 no CPT inconclusive
O=C(Nc1ccccc1N1CCCCC1)C1CCN(C(=O)c2ccc(Cl)cc2)CC1	DT40 TDP1 CPT 23.1µM, DT40 TDP1 no CPT inconclusive
Cc1cccc(-n2ncc3c(NCc4ccco4)ncnc32)c1	DT40 TDP1 CPT 13µM, DT40 TDP1 no CPT 12µM
CC(=O)OCC1OC(C#Cc2ccc(F)cc2F)C=CC1OC(C)=O (stereo not given)	none (no result: DT40 TDP1 CPT, VDR inhibitor, KAT2A inh, DT40 TDP1 no CPT, PLK1 PBD block)
CC(C)NC(=O)C1(C)CCCN1C(=O)c1cc(C#N)cs1 (stereo not given)	none (no result: VDR inhibitor, KAT2A inh, TDP1 inh)
O=C(C1=C[C@@H](c2ccc3c(c2)OCO3)C[C@@H](OCCCCO)O1)N1CCN(Cc2ccc3c(c2)OCO3)CC1	DT40 TDP1 CPT inconclusive, DT40 TDP1 no CPT inconclusive
Cc1ccc(S(=O)(=O)NCCc2nnc3ccc(SCc4ccccc4C)nn23)cc1	DT40 TDP1 CPT 16.4µM, DT40 TDP1 no CPT 16.4µM (no result: PLK1 PBD block)
Cc1ccc2nc(C3CCCN(C(=S)Nc4cccc(C)c4C)C3)[nH]c2c1 (stereo not given)	DT40 TDP1 CPT inconclusive, DT40 TDP1 no CPT 18µM
CN(C)S(=O)(=O)c1ccc(Cl)c(NC(=O)CN2CCCC2)c1	none
COc1cccc(NC(CNS(=O)(=O)c2ccc(Cl)cc2)c2ccccc2)c1 (stereo not given)	DT40 TDP1 CPT inconclusive, DT40 TDP1 no CPT 16µM (no result: PLK1 PBD block)
Cc1ccc(CN2CCN(C(=O)C3CCCO3)CC2)cc1 (stereo not given)	none
C[C@]12C=CC(=O)N[C@@H]1CC[C@@H]1[C@@H]2CC[C@]2(C)[C@@H](C(=O)Nc3cc(C(F)(F)F)ccc3C(F)(F)F)CC[C@@H]12	none (no result: VDR inhibitor, KAT2A inh, TDP1 inh, PLK1 PBD block)
O=C1C=C(c2ccc3[nH]ccc3c2)C[C@@H](c2ccc(Cl)cc2)C1	DT40 TDP1 CPT inconclusive, DT40 TDP1 no CPT inconclusive
COc1ccc(NC(=O)COC(=O)C23CC4CC(CC(NC(C)=O)(C4)C2)C3)cc1S(=O)(=O)N1CCOCC1	DT40 TDP1 CPT 26µM, DT40 TDP1 no CPT 16µM
CN(CC1COCCO1)C(=O)c1cnn(-c2ncc3c(n2)-c2ccccc2CC3)c1C1CC1 (stereo not given)	DT40 TDP1 CPT inconclusive (no result: VDR inhibitor, KAT2A inh, TDP1 inh, PLK1 PBD block)
COc1ccc(CNCc2cccc(Oc3ccccc3)c2)cc1	DT40 TDP1 no CPT inconclusive
Cc1cc(C(=O)N2CCc3ccccc3C2)c(C)o1	DT40 TDP1 CPT 16.4µM, DT40 TDP1 no CPT inconclusive (no result: KAT2A inh, TDP1 inh)
CCc1nc2ccc(C(=O)NCCc3ccc(OC)cc3OC)cc2nc1CC	DT40 TDP1 CPT 26µM, DT40 TDP1 no CPT 18µM (no result: PLK1 PBD block)
Cc1ccc(NC(=O)C2CC2c2ccccc2)c([N+](=O)[O-])c1 (stereo not given)	none (no result: TDP1 inh)
O=C(c1ccccc1NS(=O)(=O)c1cccc([N+](=O)[O-])c1)N1CCCC1	none
O=C(NC1CCCCC1)c1ccc(CSc2nc3cccnc3n2Cc2ccccc2F)cc1	DT40 TDP1 CPT inconclusive, DT40 TDP1 no CPT 21µM (no result: PLK1 PBD block)
N#CC1=C(N)Oc2cc(O)ccc2C1c1ccc(Br)s1 (stereo not given)	DT40 TDP1 CPT inconclusive, DT40 TDP1 no CPT inconclusive, PLK1 PBD block 30µM (no result: TDP1 inh)
C[C@@H]1CN(Cc2ccc3c(c2)CN(Cc2cccn2-c2ccccn2)CCO3)C[C@H](C)O1	none (no result: VDR inhibitor, KAT2A inh, TDP1 inh, PLK1 PBD block)
COc1ccc(-c2onc(C)c2C)cc1S(=O)(=O)NCc1ccc(C)o1	DT40 TDP1 CPT 2.9µM, DT40 TDP1 no CPT 3.3µM (no result: PLK1 PBD block)
S=C(NCc1ccccc1)NNc1ccccc1	DT40 TDP1 CPT 4.61µM, DT40 TDP1 no CPT 5.8µM, PLK1 PBD block inconclusive
COc1ccc(C(CCNCc2ccc(N(C)C)cc2)c2ccccc2)cc1 (stereo not given)	DT40 TDP1 CPT 20.6µM, DT40 TDP1 no CPT 20.6µM (no result: TDP1 inh)
CCOC(=O)c1ccc(NC(=O)CN(c2ccc(C)cc2)S(=O)(=O)c2c(C)nn(C)c2C)cc1	DT40 TDP1 CPT 23µM, DT40 TDP1 no CPT inconclusive, PLK1 PBD block inconclusive
COc1cc(C)c(C2NC(=O)c3ccccc3N2)cc1C (stereo not given)	DT40 TDP1 CPT 2.6µM, DT40 TDP1 no CPT 2.1µM (no result: KAT2A inh, TDP1 inh)
CCn1cc2nc(SCC(=O)Nc3ccccc3C(F)(F)F)n(Cc3ccc(C)cc3)c(=O)c2n1	DT40 TDP1 CPT 16µM, TDP1 inh inconclusive, DT40 TDP1 no CPT 18µM (no result: PLK1 PBD block)
Cn1nc(-c2ccccc2)c(C(O)c2ccc(Cl)cc2)c1Cl (stereo not given)	DT40 TDP1 CPT inconclusive, DT40 TDP1 no CPT inconclusive
O=C(CCc1ccc(S(=O)(=O)NCc2ccccc2)cc1)NCC1CCCO1 (stereo not given)	DT40 TDP1 no CPT inconclusive
Cc1cc(C)cc(-n2c(N)c(C(=O)Nc3c(C)n(C)n(-c4ccccc4)c3=O)c3nc4ccccc4nc32)c1	DT40 TDP1 CPT 7.3µM, DT40 TDP1 no CPT 8.2µM
Cc1ccccc1Nc1c(-c2ccc(N3CCOCC3)cc2)nc2ccc(Cl)cn12	DT40 TDP1 CPT 18µM, DT40 TDP1 no CPT 16µM (no result: PLK1 PBD block)
COc1ccc(OC)c(NC(=O)COC(=O)C2CCCCC2)c1	none
Cc1ccccc1Nc1cc(C(=O)NC2CCCCC2)c2ccccc2n1	DT40 TDP1 CPT inconclusive, DT40 TDP1 no CPT 20.6µM (no result: PLK1 PBD block)
CCn1ncc(CN2CCC(C(=O)Nc3cccc(-c4cccc(F)c4)c3)CC2)c1C	DT40 TDP1 CPT inconclusive, DT40 TDP1 no CPT 6.5µM
CCC(C(=O)OC(C)C)c1ccc2ccccc2c1 (stereo not given)	DT40 TDP1 CPT inconclusive

Compound activity as filed in PubChem.
